# Measurements: PubChem BioAssay (NCATS)
# Results filed as inconclusive are left out. Where a call stands in place of a potency, no number is given. Values without a mark were called inactive. Calls of active or inactive are those of the source. Unless noted, the call rests on the fitted dose curve; in most records, active means well fitted curve in the direction sought with a large enough effect; inconclusive means small, poorly fitted or top-dose-only effect, or another doubt; inactive means no such curve, though single readings can be large; an effect the other way counts as inactive or inconclusive.
# Legend:
# [1] = target: Luciferin 4-monooxygenase (Photinus pyralis) (UniProt P08659); assay: Biochemical firefly luciferase enzyme assay for NPC (AID 624030); further: nearly all actives have a fitted effect of over 70% in size
# Sequence of Luciferin 4-monooxygenase (Photinus pyralis) (P08659 whole entry, looked up): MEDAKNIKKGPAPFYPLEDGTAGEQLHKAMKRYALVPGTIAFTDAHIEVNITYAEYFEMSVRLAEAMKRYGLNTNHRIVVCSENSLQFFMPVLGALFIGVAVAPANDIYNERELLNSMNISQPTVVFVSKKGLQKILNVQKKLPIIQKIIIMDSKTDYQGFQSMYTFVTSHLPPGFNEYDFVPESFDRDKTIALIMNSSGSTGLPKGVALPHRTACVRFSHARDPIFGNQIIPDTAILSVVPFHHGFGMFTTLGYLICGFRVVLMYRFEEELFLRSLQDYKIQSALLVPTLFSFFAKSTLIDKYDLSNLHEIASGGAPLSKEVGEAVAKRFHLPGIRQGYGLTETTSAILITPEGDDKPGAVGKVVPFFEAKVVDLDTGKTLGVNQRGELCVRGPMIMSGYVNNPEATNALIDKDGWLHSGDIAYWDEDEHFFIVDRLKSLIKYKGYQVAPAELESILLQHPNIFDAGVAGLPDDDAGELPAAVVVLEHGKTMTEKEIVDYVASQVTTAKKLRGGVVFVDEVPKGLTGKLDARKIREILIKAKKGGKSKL
# Outline: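 Purified P. pyralis luciferase at 10 nM in 50 mM Tris Acetate (final), luminescence read within 5 minutes of enzyme addition to compounds. Activity normalised to PTC124 versus DMSO; concentration-response curves classed by r2, magnitude and activity.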
# [2] = S16 Schwann cell viability assay (CellTiter-Glo assay) (AID 624031); further: nearly all actives have a fitted effect of over 70% in size
# Outline: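 Cells were seeded at 500-750 per well in phenol red-free DMEM with 10% FBS and left overnight. Compounds or DMSO were pinned in, incubation ran 24 h at 37 °C/5% CO2, then CellTiter-Glo reagent was added and luminescence measured.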
# [3] = S16 Schwann cell PMP22 intronic element firefly luciferase assay (AID 624032); further: nearly all actives have a fitted effect of over 30% in size
# Outline: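 Rat S16 Schwann cells stably carrying firefly luciferase driven by a PMP22 intronic element, in 10% FBS, treated 24 h at 37 C. ONE-Glo luminescence normalized to PTC124 control and DMSO (0%); curves classed by r2, magnitude and activity.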
# [4] = S16 Schwann cell PMP22 intronic element beta-lactamase assay (AID 624044; calls by dose curve; further: nearly all actives have a fitted effect of over 15% in size); conditions: S16 rat Schwann cells, PMP22 element beta-lactamase FRET, 24 h; ratio activity, negative = inhibition: at 38.3 µM (top of the series) unless noted
# Outline: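 Rat S16 Schwann cells with beta-Lac driven by a PMP22 intronic element, compound-treated 24 h at 37 °C. LiveBLAzer FRET B/G read: 460 nm normalized to potassium clavulanate vs DMSO; 535 nm FRET as viability; concentration-effect curves classified.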
# Potency means the concentration at half of the fitted maximal effect.
Structure (SMILES),Potency [1],Potency [2],Potency [3],"ratio activity, negative = inhibition [4]",Potency [4]
O.O.O.O.O.O.O.O=S(=O)([O-])[O-].[Co+2],inactive,inactive,inactive,-3.44%,
OC1OC[C@@H](O)[C@H](O)[C@@H]1O (stereo partly specified),inactive,inactive,inactive,0.472%,
CCN(CC)CCOc1ccc2nc(N(C)C)sc2c1,inactive,inactive,inactive,0.178%,
CCN(CC)C(=O)c1cccnc1,inactive,inactive,inactive,2.08%,
CCCc1nc(C(C)(C)O)c(C(=O)OCc2oc(=O)oc2C)n1Cc1ccc(-c2ccccc2-c2nn[nH]n2)cc1,inactive,inactive,inactive,0.293%,
OC[C@H]1O[C@@](CO)(O[C@H]2O[C@H](CO)[C@@H](O)[C@H](O)[C@H]2O)[C@@H](O)[C@@H]1O,inactive,inactive,inactive,0%,
O=C(O)Cc1cc(I)c(Oc2ccc(O)c(I)c2)c(I)c1,inactive,inactive,inactive,4.37% [at 17.1 µM],
CNC(=O)c1c(I)c(C(=O)NCC(=O)Nc2c(I)c(C(=O)O)c(I)c(C(=O)NCCO)c2I)c(I)c(N(C)C(C)=O)c1I,inactive,inactive,inactive,5.89%,
CCCCC(CC)CCC(CC(C)C)OS(=O)(=O)O (stereo unspecified),inactive,inactive,inactive,0%,
CN(Cc1ccccc1)Cc1ccccc1,inactive,inactive,inactive,0.417%,
CCSc1ccc2c(c1)N(CCCN1CCN(C)CC1)c1ccccc1S2,inactive,inactive,inactive,0.419% [at 17.1 µM],
OCCCNc1ccccc1,inactive,inactive,inactive,0.736%,
FC(F)(F)C(F)(F)C(F)(F)C(F)(F)C(F)(F)F,inactive,inactive,inactive,0%,
Cc1cc2nc3c(=O)[nH]c(=O)nc-3n(C[C@H](O)[C@H](O)[C@H](O)COP(=O)(O)OP(=O)(O)OC[C@H]3O[C@@H](n4cnc5c(N)ncnc54)[C@H](O)[C@@H]3O)c2cc1C,inactive,inactive,inactive,-42.7%,
CC(CNC(=O)c1cccnc1)NC(=O)c1cccnc1 (stereo unspecified),inactive,inactive,inactive,0%,
O=C1N=C2SCCN2C(=O)C1Cc1ccc(Cl)cc1 (stereo unspecified),inactive,inactive,inactive,0.0729%,
O=C1NCCN1c1ncc([N+](=O)[O-])s1,inactive,inactive,inactive,1.39% [at 17.1 µM],
CC(=O)c1ccc2c(c1)N(CCCN1CCN(CCO)CC1)c1ccccc1S2,inactive,28.7 µM (active),16.1 µM (active),-15.1%,
O=C(O)c1cc(N=Nc2ccc(O)c(C(=O)O)c2)ccc1O,9.07 µM (active),inactive,inactive,-0.669%,
Cc1nc(NS(=O)(=O)c2ccc(N)cc2)nc(C)c1Br,inactive,inactive,inactive,0.0634%,

Structure (SMILES),Potency [1],Potency [2],Potency [3],"ratio activity, negative = inhibition [4]",Potency [4]
C[N+]1(C)[C@@H]2CC(OC(=O)C(O)(c3cccs3)c3cccs3)C[C@H]1[C@@H]1O[C@@H]12 (stereo partly specified),inactive,inactive,inactive,-1.55%,
O=C(O)CC/C=C\CC[C@@H]1[C@@H](N2CCCCC2)[C@@H](O)C[C@@H]1OCc1ccc(-c2ccccc2)cc1,inactive,inactive,inactive,-1.41%,
C/C(=C\C(=O)OCCCCCCCCC(=O)O)C[C@@H]1OC[C@H](C[C@@H]2O[C@H]2[C@@H](C)[C@H](C)O)[C@@H](O)[C@H]1O,inactive,inactive,inactive,0.0634%,
CCCCCCOC(=O)c1cccnc1,inactive,inactive,inactive,2.38%,
CC(C)[C@@H](N)C(=O)O,inactive,inactive,inactive,0.806%,
O=C(OC1C[C@@H]2CC3C[C@H](C1)N2CC3=O)c1c[nH]c2ccccc12 (stereo partly specified),inactive,inactive,inactive,-0.0634%,
CC(C)[C@H](N)C(=O)OCC(CO)OCn1cnc2c(=O)[nH]c(N)nc21 (stereo partly specified),inactive,inactive,inactive,0.697%,
CC(C)CCCC(C)NC(C)C (stereo unspecified),inactive,inactive,inactive,5.39%,
Cc1ncc(C[n+]2csc(CCOP(=O)(O)OP(=O)(O)O)c2C)c(N)n1,inactive,inactive,inactive,-0.395%,
N=C(N)n1cccn1,inactive,inactive,inactive,-0.887%,
O=C(O)CCC(=O)c1ccc(-c2ccccc2)cc1,4.36 µM (active),inactive,inactive,0.885% [at 17.1 µM],
O=C(CCCN1CCN2CCCC2C1)c1ccc(F)cc1 (stereo unspecified),inactive,inactive,inactive,-6.15%,
O=C(O)/C=C/C(=O)Nc1ccc(S(=O)(=O)Nc2nccs2)cc1,inactive,inactive,inactive,1.33%,
COC(=O)CC[C@H](N)C(=O)O,inactive,inactive,inactive,-5.51%,
CC1CC(OC(=O)C(O)c2ccccc2)CC(C)(C)C1 (stereo unspecified),inactive,inactive,inactive,-3.78%,
CCCCCCCCCCCCOCCCN,inactive,inactive,inactive,0.509%,
CC(C)c1nc(N(C)S(C)(=O)=O)nc(-c2ccc(F)cc2)c1/C=C/C(O)CC(O)CC(=O)O (stereo unspecified),inactive,inactive,inactive,3.3%,
CCCCCCCCCCCCCCCCOCCOCCOCCOCCOCCOCCOCCOCCOCCOCCOCCOCCOCCOCCOCCOCCOCCOCCOCCOCCO,inactive,28.7 µM (active),22.8 µM (active),,19.9 µM (active)
FC(F)(F)COCC(F)(F)F,inactive,inactive,inactive,-0.887%,
